Assay results published in the supplement of paper PMC12636033.
± gives the standard deviation of the averaged measurements. Whole data set: some 33,000 sequences, median “E-score (rank enrichment, -0.5 to 0.5)” near -0.0043, cut for the highest 2% near 0.24. This is one part of a sample in which the highest values are shown more often than they occur.

What follows are sequences tested on 2Sp-muMax20 (muMax20 with two 2,6-bis(methyl)pyridine Cys staples) (assay: PBM 8-mer E-score (E-score (rank enrichment, -0.5 to 0.5)); higher = stronger preferential binding).
Procedure: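 Protein binding microarray (universal PBM chip covering all 10-mers in fixed probe flanks) with chemically synthesized human Max(13-93) bHLH-LZ analogs (not full-length Max) bearing noncanonical residues (hArg, Tha, Aib, Nle at 65) and aromatic Cys staples. Read-out per 8-mer (and its reverse complement): E-score (rank-based enrichment, -0.5 to 0.5) and Z-score of median probe intensity.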

Sequence | PBM 8-mer E-score
CTCATGAA | 0.0567 ± 0.055
AGGCGGGA | 0.0612 ± 0.085
AATGGATG | -0.124 ± 0.015
CATTAGTA | -0.0474 ± 0.081
GTACCCGA | -0.187 ± 0.12
AATAGATT | 0.117 ± 0.049
ACGTTATA | 0.204 ± 0.072
ACATAGCG | 0.00456 ± 0.11
ATGCATTC | 0.285 ± 0.048
ATGTAATG | 0.134 ± 0.074
ACGCTTCA | 0.0519 ± 0.091
AAAAGCTG | 0.272 ± 0.0057
TATTCTAA | 0.246 ± 0.003
AAGATCTG | 0.0472 ± 0.038
AAGAGCCT | 0.00281 ± 0.074
AATATAAC | 0.203 ± 0.11
GTGATACA | 0.0186 ± 0.033
AACCCCAC | 0.136 ± 0.032
CATTAAGA | 0.237 ± 0.056
TGGAACCA | -0.0848 ± 0.06
GGACGTGA | -0.181 ± 0.05
ATGGAGGG | 0.168 ± 0.038
GACATATA | 0.12 ± 0.0021
AATACGCA | 0.286 ± 0.0084

Sequence | PBM 8-mer E-score
GACGGGCA | -0.0942 ± 0.011
CCTACACG | -0.0918 ± 0.0064
GTTATAAC | 0.16 ± 0.047
ATCACGAG | -0.0973 ± 0.13
TGTATACA | 0.315 ± 0.067
CTCCATCA | 0.0787 ± 0.11
ACCCCTGG | -0.144 ± 0.039
CTAATATA | 0.1721 ± 0.00093
ACAATAAT | 0.275 ± 0.043
GCCTGCAA | -0.0187 ± 0.071
GCACATAA | 0.121 ± 0.02
AAGAAGCT | -0.12 ± 0.0019
AGTAACAT | 0.294 ± 0.018
AAAATAAC | 0.2 ± 0.041
GCACGCGC | 0.331 ± 0.018
CAGCGTGG | 0.039 ± 0.028
CCATTCGC | -0.13 ± 0.11
CGCCCACG | -0.0323 ± 0.074
GCGCCTCC | 0.111 ± 0.079
CTAGTAAA | 0.12 ± 0.047
ACGCCTTC | -0.0956 ± 0.053
AAAATTAT | 0.252 ± 0.027
CTATAAAA | -0.0627 ± 0.04
ATAAAAAA | 0.202 ± 0.038

Sequence | PBM 8-mer E-score
CCACGCCC | 0.0986 ± 0.0018
GGTCTCAC | 0.0156 ± 0.0022
CAAATTTC | 0.236 ± 0.031
AATACAAA | 0.28 ± 0.018
ACGTGTCT | 0.26 ± 0.046
ACGTCGCA | -0.0865 ± 0.15
ATTACAGA | -0.0244 ± 0.14
GACAATAA | 0.188 ± 0.0055
GCTAACAA | -0.0747 ± 0.062
CACTAGTA | 0.107 ± 0.1
CTGCCCGC | -0.0236 ± 0.011
AACGCGTT | 0.0704 ± 0.016
AACCCCGA | 0.0376 ± 0.019
ATTATAAG | 0.28 ± 0.0046
AGTAATTA | 0.256 ± 0.051
GTATATAA | 0.125 ± 0.0038
CATTTCAC | 0.0886 ± 0.049
CATTCGAC | -0.0616 ± 0.11
AGGGCGGA | -0.101 ± 0.0044
CCGCATCG | -0.258 ± 0.046
CTTGTACA | 0.192 ± 0.026
CGCGCGCG | 0.2 ± 0.077
CATGTTAC | 0.256 ± 0.018
CACGAAAC | 0.164 ± 0.018

Sequence | PBM 8-mer E-score
CATGCATG | 0.382 ± 0.024
CAAAGCTG | 0.0649 ± 0.017
CACGGCCC | -0.216 ± 0.024
ACCTCACG | -0.0339 ± 0.093
CGCGTGCA | 0.263 ± 0.035
AAGGCCTG | -0.212 ± 0.061
GGGTGCAC | -0.0471 ± 0.01
CTACTACA | 0.0934 ± 0.18
ATGACAAC | 0.0122 ± 0.037
ACCCGCCG | 0.131 ± 0.01
AGCACGTA | 0.0888 ± 0.021
CATGTACG | 0.2899 ± 0.0015
ACATATAC | 0.158 ± 0.072
AACTGATG | -0.0947 ± 0.093
CACTGACA | -0.147 ± 0.062
CACCATTA | -0.0267 ± 0.11
ATTACCCC | 0.169 ± 0.065
CAATAATG | 0.0692 ± 0.049
GGCGGGAA | 0.0758 ± 0.012
GCGCGCGA | 0.149 ± 0.071
ATGGCTGG | -0.00368 ± 0.018
CTAAGCTA | -0.0343 ± 0.0085
